The source made the active and inactive calls.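 The calls were made as follows: active = ATP luminescence loss from cell killing, with fitted half-maximal dose at or below the top valid tested dose; inconclusive = flat curve with partial loss of 30 to 70%, or poor fit; inactive = the rest.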

For 13 compounds, outcome results are on record in PubChem BioAssay AID743147 (Broad Institute, 2013).

This assay is described as follows: HEK293T cell cytotoxicity, dose response, cytotoxicity control, CellTiter-Glo luminescence, dry powder, set 5 (AID 743147). The note with it: HEK293T viability, CellTiter-Glo ATP luminescence, 72 h; series mostly up to 26 µM. Background: ATP-based viability assays read luminescence as a measure of living cells.
Regarding `C[C@@H]1CC(=O)NN=C1c1ccc(F)c(F)c1`, the compound was called inactive. On to `C[C@@H]1CC(=O)NN=C1c1ccc(N2CCOCC2)c(F)c1`, for which the compound was called inactive. Consider `Cn1c(NC(=O)c2ccccc2)nc2ccccc21`, for which the result was inactive. As for `C[C@@H]1CC(=O)NN=C1c1ccc(-c2cncnc2)cc1`, the compound was called inactive. As for `COc1cc2c(cc1OC)-c1cc(=Nc3c(C)cc(C)cc3C)n(C)c(=O)n1CC2`, the compound was called inactive. To `C[C@H]1CC(=O)NN=C1c1ccc(N2CCOCC2)c(F)c1` belongs “inactive”. For `CC(=O)Nc1ccc(C2=NNC(=O)C[C@H]2C)cc1[N+](=O)[O-]`, the call was inactive. As for `CCN(CC)c1ccc(C2=NNC(=O)CC2C)cc1[N+](=O)[O-]` (stereo not drawn), the compound was classed as inactive. For the compound `C[C@@H]1CC(=O)NN=C1c1ccc(C2CCCCC2)cc1`, the compound was called inactive. On to `O=C1CN2Cc3c(ccc(Cl)c3Cl)N=C2N1`, for which the compound was classed as inactive. Under `CCN1N=C(c2ccc(N(CC)CC)cc2)[C@H](C)CC1=O` stands “inactive”. As for `C[C@@H]1CC(=O)NN=C1c1ccc(Cl)cc1`, the call was inactive. Take `C[C@@H]1CC(=O)NN=C1c1ccc(N2CCOCC2)cc1`: the compound was called inactive.
